High-throughput results (PubChem BioAssay)
This is a sample that favours compounds with a hit; in the whole collection about 2.8% have one here.
Peg3 prom inh: reduces Peg3 promoter-driven luciferase expression in HeLa; AID 588405; HeLa PEG-Prom luciferase reporter, luminescence, overnight; inhibition, % at 20 µM; 360,000 tested, 1.7% active;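 active = inhibition of at least 50% at 20 µM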
CF NFkB inh: cystic fibrosis NF-kB activation inhibition | 360,000 tested, 0.86% active | KKLEB NF-kB-GFP reporter, PAF-induced, GFP fluorescence overnight | AID 588850 | inhibition, % at 5 µM;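 active = at least 50% inhibition at 5 µM, scaled per plate between neutral and stimulator controls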;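 note: PAF is a Pseudomonas aeruginosa culture filtrate used as stimulus; plate controls were PAF-stimulated DMSO wells for no effect and unstimulated DMSO wells for full effect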
KKLEB cytotox: CF airway cell cytotoxicity counter-screen; activity change (cytotoxicity), % at 5 µM; KKLEB CF airway cells viability, ATPlite luminescence, overnight; active compounds read low; cells stimulated with P. aeruginosa culture filtrate; 360,000 tested, 0.36% active;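 active = corrected activity change at or below -50% at 5 µM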
HIF-2a inh: inhibitors of HIF-2a | 786-0 RCC cells HIF-2a reporter, luciferase luminescence, overnight | inhibition, % at 18.8 µM | 360,000 tested, 0.72% active;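 active = inhibition of the luminescence signal of 40% or more relative to plate controls, in a single-dose primary screen at 18.75 µM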
TRPM1 prom inh: reduces MITF-dependent TRPM1 promoter luciferase signal; SK-MEL-5 TRPM1 promoter luciferase, 24 h; inhibition, % at 12.5 µM; 330,000 tested, 0.83% active; AID 488899;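 active = mean inhibition across replicates of 60% or more, whatever share of single replicates reaches that level; inconclusive = some that reach 60%, reason not given; inactive = mean inhibition across replicates below 60%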
Shn3 inh set2: Schnurri-3 reporter inhibition in Clone20 osteoblasts. AID 588674. inhibition, % at 12.5 µM. 360,000 tested, 0.52% active. Clone20 osteoblast Shn3 3'UTR firefly luciferase, 24 h;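 active = mean inhibition of at least 75% with every replicate also reaching 75%; inconclusive = mean inhibition at least 75% but some replicate below; inactive = mean inhibition below 75%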;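 note: 0% = median of neutral control wells and 100% = pilot-screen positive control compound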
Starred values were filed as active, the others as inactive; ? = inconclusive; . = not tested or not shown.

SMILES	Peg3 prom inh	CF NFkB inh	KKLEB cytotox	HIF-2a inh	TRPM1 prom inh	Shn3 inh set2
COc1ccc(C(=O)N(c2c(C)cccc2C)C(COC(C)=O)COC(C)=O)cc1	.	.	.	11	.	.
CCc1cc(C(=O)N2CCN(C(=O)c3ccco3)CC2)sc1C	4	-27	18	-7	7	-1
Cc1ccc(NC(=O)c2cc3ccccc3o2)cc1S(=O)(=O)N(C)C	-180	1	-35	-298	-63	-9
CCCCCn1c(=NC(=O)c2cccnc2)c(C#N)cc2c(=O)n3cccc(C)c3nc21	56*	-46	1	20	14	-9
COc1ccc(-c2cc3c(=O)n(CC(=O)NCCCN4CCN(Cc5ccccc5)CC4)ncn3n2)cc1	-75	3	-41	-41	-17	71
NS(=O)(=O)c1ccc(NC(=O)CSc2nc(Nc3ccccc3)nc(N3CCOCC3)n2)cc1	-18	11	-18	17	-37	4
COC(=O)C1CCN(C(=O)c2cc(-c3ccco3)nc3ccccc23)CC1	1	-18	-2	12	4	-4
CCc1cc(-c2[nH]ncc2-c2ccc3c(c2)OCO3)c(O)cc1O	69*	85*	-6	21	10	35
Cc1c(N2C(=O)/C(=C\c3ccccc3O)SC2=S)c(=O)n(-c2ccccc2)n1C	17	-15	14	5	22	-10
Nc1nc(N)c2cc(Sc3ccc(Cl)cc3)ccc2n1	104*	31	-16	-56	.	79
O=C1c2ccccc2C(=O)N1OS(=O)(=O)c1ccc(F)cc1	61*	-8	12	29	42	-21
CCOC(=O)c1cc([N+](=O)[O-])c([N+](=O)[O-])cc1NC(C)=O	109*	60*	-21	23	88*	98*
CCOC(=O)C(C)(C)NS(=O)(=O)c1ccc(Cl)c([N+](=O)[O-])c1	15	-6	-2	6	-3	-4
O=C(CCl)N1c2ccccc2Sc2c1ccc1ccccc21	58*	4	-16	-41	30	-2
CNC(=O)OCc1nc(SSC(C)(C)C)n(C)c1COC(=O)NC	94*	78*	-75*	-20	58	96*
CCNc1nc(N)c(C(=O)c2ccc(Cl)s2)s1	-260	55*	6	-300	-44	-82
O=C(COC(=O)CNS(=O)(=O)c1ccccc1)Nc1ncc(Cl)cc1Cl	10	13	-2	4	0	6
Cc1cc(OCC(=O)Nc2ccccc2C(N)=O)c2c(C)cc(=O)oc2c1	9	-14	-13	5	-14	5
Cc1cc(C)c(S(=O)(=O)c2ccccc2Cl)c(=O)[nH]1	5	12	4	12	5	4
Cc1cc(C)cc(N2C(=O)c3nccnc3C2=O)c1	0	-5	13	12	0	-11
O=S1(=O)CCN(c2ccccc2CC(c2c[nH]c3ccccc23)c2c[nH]c3ccccc23)CC1	57*	7	15	-12	11	14
O=C(N=Nc1c(O)[nH]c2ccc(Cl)cc12)c1cc(-c2cccs2)nc2ccccc12	70*	-5	4	-18	19	10
O=C(CSc1ccccc1)Nc1ccc(-c2nc3ccccc3[nH]2)cc1	-196	7	-12	-125	-44	12
O=C(C[C@H]1C/C=C\CC[C@@H](Cc2ccc(F)cc2)C(=O)O[C@H](c2ccccc2)CNC1=O)N[C@H](CO)Cc1ccccc1	81*	11	-41	4	3	-10
Cc1nc2ccccn2c(=O)c1NC(=O)c1cccc2ccccc12	20	0	3	20	-6	12
CN(C)c1ccc(/C=N/Nc2cccc(C(=O)O)c2)cc1	-162	14	2	25	84*	92*
NC(Cc1ccc(C(F)(F)F)cc1)c1csc(Nc2ccccn2)n1 (stereo not given)	105*	-3	-7	1	.	13
Cc1cc(C(=O)N/N=C/c2cc(Br)ccc2OC(=O)c2ccccc2Cl)n[nH]1	24	-21	-10	-15	23	90*
CC1CCC(NC(=O)C2CCC(CNc3c(N4CCCCC4)c(=O)c3=O)CC2)CC1 (stereo not given)	-13	-8	-2	0	4	-1
